The values that follow come from PubChem BioAssay (NCI).

The structures appear in SMILES notation. About 83,000 compounds went through this panel and 20% of them were active in at least one assay; those are over-represented in the sample as a whole.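 The endpoint reported here, percent growth, reads 100 for growth as untreated, 0 for no net growth and -100 for all cells dead.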 The source made the active and inactive calls.

The subject of this test is A498 renal. Put plainly: NCI-60 one-dose screen, 48 h (100 = growth as untreated, 0 = no growth, -100 = all killed). The settings on record: 10 µM unless noted. The method, then:
Growth inhibition of the A498 human tumor cell line is measured as a screen for anti-cancer activity. Cells are grown in 96 well plates and exposed to the test compound for 48 hours. Compounds are tested at a single concentration, which is 10^-5 M for most compounds. The reported endpoint is percent growth (GI% or GIPRCNT), where numbers from 0 - 100% represent growth inhibition, and numbers from -100% - 0 represent cell death. For example, a value of 40 represents 60% growth inhibition. A value of 0 means no net growth occurred over the course of the experiment. A value of -40 indicates 40% of cells at the beginning of the experiment died by the end of the experiment. A value of -100 means all cells are dead at the end of the experiment.
NCI-60 Human Tumor Cell Lines Screen was performed using the standard one-dose NCI protocol, which is described in more detail at https://dtp.cancer.gov/discovery_development/nci-60/default.htm.
Compounds with GIPRCNT values below 10 were considered active. Activity score was based on GIPRCNT using the following formula: […]
Score is 0 for GIPRCNT values of 100 or above, 50 for GIPRCNT values of 0, and 100 for GIPRCNT values of -100.
As to `O=C(O)c1ccc(-c2nn(-c3ccc(C(=O)O)cc3)cc2/C=N/Nc2c(F)c(F)cc(F)c2F)cc1`, the growth was 115% (inactive).

`NCC(=O)NS(=O)(=O)OC[C@H]1O[C@@H](n2cnc3c(N)ncnc32)[C@H](O)[C@@H]1O`: the growth was -58.8% (active).

As for `COc1cc(Br)c(-c2nc(-c3ccccc3)c(-c3ccccc3)n2Cc2ccccc2)cc1OC`, the growth was 73.8% (inactive).

Turning to `Nc1ncnc2c1c(C(F)(F)F)cn2[C@@H]1O[C@H](CO)[C@@H](O)[C@H]1O`, the growth was -43.2% (active).

For `CC(C)(C)OC(=O)N1CCN(CCn2cc(C(F)(F)F)c3c(Cl)ncnc32)CC1`, the growth was 103% (inactive).

As to `COc1cc(/C=C\c2cc(/C=C\c3ccc(O)c(OC)c3)n(C(=O)CNc3ccccc3OC)n2)ccc1O`, the growth was 105% (inactive).

In the case of `C=CCOc1ccc(/C(Cl)=N/N=C(\Cl)c2cc(OC)c(OC)c(OC)c2)cc1`, the growth was 76.8% (inactive).

`CN(C)c1ccc(/C=N/N=C(N)N)cc1`: the growth is 17.7% (inactive).

For the compound `Cc1ccc(N(CC2=NCCN2)c2cccc(O)c2)cc1`, the growth was 93.8% (inactive).

`O=C(C[n+]1ccccc1Cl)c1ccc2c(c1)CCCC2`: the growth is 91.3% (inactive).

For `O=C(Nc1cccc(-n2ccc3c(NC(=O)c4ccccc4)nccc32)c1)Nc1cc(C(F)(F)F)cc(C(F)(F)F)c1`, the growth was 16.4% (inactive).

Turning to `NS(=O)(=O)c1ccc(Nc2nc(O)c(/C=C3\C=Nc4ccccc43)s2)cc1`, the growth was 106% (inactive).

Consider `FC(F)(F)c1cn(CCN2CCOCC2)c2ncnc(Cl)c12`, for which the growth is 105% (inactive).

Regarding `COc1ccc(/C=C/C(=O)c2ccc(NC(=O)CSc3nnc(-c4cc(OC)c(OC)c(OC)c4)o3)cc2)cc1`, the growth is 90.5% (inactive).

Take `C=C1C(=O)O[C@H]2[C@H]1CC/C(CNC(=O)/C1=C/CC[C@@]3(C)O[C@H]3[C@H]3OC(=O)C(=C)[C@@H]3CC1)=C\CC[C@@]1(C)O[C@@H]21`: the growth is 94.6% (inactive).

On to `Nc1nc(Nc2ccc(OCc3cccc(F)c3)cc2)c2c(n1)[nH]c1ccc(O)cc12`, for which the growth is 75.9% (inactive).

As for `CCCCOc1c(N)cccc1C(=O)OCCN(CC)CC`, the growth was 90.5% (inactive).

As for `O=C(C[n+]1cccc(Br)c1)c1ccc2c(c1)CCCC2`, the growth was 106% (inactive).

For `Cc1[nH]c2ccc(F)cc2c1CCNC(=O)C1CCN(C(=O)c2ccc(-c3ccccc3)cc2)CC1`, the growth is 47.9% (inactive).

As to `COc1ccc(/C=C2\CS(=O)(=O)C/C(=C\c3ccc(OC)cc3)C2=O)cc1`, the growth was 36% (inactive).

For `CC1OC(n2c3ccccc3c3c4c(c5c6ccccc6[nH]c5c32)C(=O)N(CCN[C@@H]2CCC[C@H]2N)C4=O)CC(O)C1O` (stereo not given in full), the growth is 48.3% (inactive).

On to `CC(C)(C)C(=O)Nc1nc2c(s1)CCc1ccn(S(=O)(=O)c3ccccc3)c1-2`, for which the growth is 101% (inactive).

Turning to `CCC(N)(C(=O)O)c1ccc(F)cc1` (stereo not given), the growth was 117% (inactive).

For `CC(C)(C)NCC(O)COc1c(Br)c(Br)c(Br)c2c1OC(C)(C)C2` (stereo not given), the growth was -6.49% (active).

Turning to `ClC1c2ccccc2CCc2ccccc21`, the growth was 102% (inactive).

On to `C/C(=N/NC(=O)Cn1c2ccccc2c2ccncc21)c1cccs1`, for which the growth is 86.5% (inactive).

Take `C[C@H]1C=C(C[C@@H](O)CCCCCCCCCC[C@@H](O)[C@H]2CCC(=O)O2)C(=O)O1`: the growth was 163% (inactive).

Take `CC(C)CCC[C@@H](C)[C@H]1CC[C@H]2[C@@H]3CC=C4N(c5ccccc5)C(=O)CC[C@]4(C)[C@H]3CC[C@]12C`: the growth is 118% (inactive).

`C#CC(=O)/C=C/CCCCCCC#CC(=O)CCC(=O)C#CCCCCCC/C=C/C(=O)C#C`: the growth was 93.4% (inactive).

Take `Oc1ccc(O)c(-[n+]2ccccc2)c1`: the growth is 108% (inactive).

`COc1ccc(-c2ccc(NC(=O)Nc3cccc(C(F)(F)F)c3)c(C)n2)cc1`: the growth was 52.1% (inactive).

Take `CCc1c(C)c2cc3c(c(C)c2oc1=O)OCC(=O)N3`: the growth was 43.6% (inactive).

For the compound `CCOc1ccccc1C(=O)N1CCN(c2cc(Cl)cc(Cl)c2)CC1`, the growth was 6.38% (active).

Turning to `C[C@H]1C=C(C[C@@H](O)CC#CC#CCCCCC[C@@H](O)[C@H]2CCC(=O)O2)C(=O)O1`, the growth was 107% (inactive).

`CCOc1ccc(-n2c(-c3cc(OC)c(OC)c(OC)c3)nnc2-c2ccc(OC)cc2N)cc1`: the growth is 67.3% (inactive).

On to `CC12CCC3C(CCC4CC(O)CCC43C)C1C/C(=C/O)C(=O)O2` (stereo not given), for which the growth was 62.7% (inactive).

With `COc1ccc(C(=O)NC(=O)Nc2ccc3c(c2)NC(=O)/C3=C\c2[nH]c(C)c(CCC(=O)O)c2C)c(F)c1`, the growth was -0.45% (active).

Turning to `O=C(NCCNc1nccc(-c2c(-c3cccc(O)c3)nc3sccn23)n1)Nc1cccc(C(F)(F)F)c1`, the growth is 111% (inactive).

For `COc1ccc(Cl)cc1NC(=O)c1cc2c(n1C)-c1nc(NC(=O)C(C)C)sc1CC2`, the growth was 93.2% (inactive).

For `O=C(Nc1ccc(-n2ccc3c(NC(=O)c4ccccc4)nccc32)cc1)c1cccc(C(F)(F)F)c1`, the growth is 39% (inactive).
